# This is part of a sample that, as a whole, favours compounds with a hit. Of some 83,000 tested, about 20% had one in any assay.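 Assay: single dose, 48 h. Readout: percent growth (0 = no net growth; negative = cell death). Active: <10.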 Unmarked numbers belong to inactive results. The source made the active and inactive calls.
# Tests used:
# Test in all cases: NCI-60 one-dose screen, 48 h (100 = growth as untreated, 0 = no growth, -100 = all killed)
# Details in all cases: 10 µM unless noted
# NCI-H23 lung = system: NCI-H23 lung
# NCI-H226 lung = system: NCI-H226 lung
# NCI-H322M lung = system: NCI-H322M lung
# HOP-62 NSCLC = system: HOP-62 NSCLC
# NCI-H460 lung = system: NCI-H460 lung
# HOP-92 NSCLC = system: HOP-92 NSCLC
# NCI-H522 lung = system: NCI-H522 lung
# A549/ATCC NSCLC = system: A549/ATCC NSCLC
# 786-0 renal = system: 786-0 renal
# COLO 205 colon = system: COLO 205 colon
# DU-145 prostate = system: DU-145 prostate
# K-562 leukemia = system: K-562 leukemia
# MALME-3M melanoma = system: MALME-3M melanoma
# MDA-MB-231 breast = system: MDA-MB-231 breast
# SF-268 CNS = system: SF-268 CNS
# SF-295 CNS = system: SF-295 CNS
# SF-539 CNS = system: SF-539 CNS
# UACC-257 melanoma = system: UACC-257 melanoma
# M14 melanoma = system: M14 melanoma
# RXF 393 renal = system: RXF 393 renal
Structure (SMILES),growth (NCI-H23 lung),growth (NCI-H226 lung),growth (NCI-H322M lung),growth (HOP-62 NSCLC),growth (NCI-H460 lung),growth (HOP-92 NSCLC),growth (NCI-H522 lung),growth (A549/ATCC NSCLC),growth (786-0 renal),growth (COLO 205 colon),growth (DU-145 prostate),growth (K-562 leukemia),growth (MALME-3M melanoma),growth (MDA-MB-231 breast),growth (SF-268 CNS),growth (SF-295 CNS),growth (SF-539 CNS),growth (UACC-257 melanoma),growth (M14 melanoma),growth (RXF 393 renal)
COc1cc(/C=C/C(=O)c2ccc(Nc3ncnc4cc(OC)c(OC)cc34)cc2)cc(OC)c1,94.7%,113%,105%,116%,109%,76.4%,92.4%,84.9%,92.3%,117%,115%,41.3%,118%,104%,98.4%,93.3%,101%,95.1%,112%,
COc1cc(-c2ncn(/C=C\C(=O)OC(C)C)n2)cc(C(F)(F)F)c1,17.5%,-47% (active),0.838% (active),-18.5% (active),-31.7% (active),7.61% (active),-70.9% (active),12.9%,9.65% (active),-62.2% (active),15.7%,3.62% (active),-1.62% (active),,-1.06% (active),61.3%,-36.8% (active),60.3%,,-41.1% (active)
COc1ccc(-n2c(-c3ccccc3)c(-c3ccccc3)c3c(SCC(=O)N/N=C/c4ccc(Cl)cc4)ncnc32)cc1,68.2%,76.6%,97.2%,85.5%,102%,66.8%,83.5%,93.1%,92.5%,,95.4%,80.7%,107%,82.1%,88.5%,92.9%,93.8%,95.1%,,97.3%
NC(=S)N/N=C1\CCCC(C(F)(F)F)C1 (stereo not drawn),101%,117%,101%,107%,109%,96%,94%,100%,98.9%,114%,,46.3%,104%,102%,,100%,101%,73.2%,95.6%,123%
O=C(Oc1ccccc1[N+](=O)[O-])C1CCCN1C(=O)OCc1ccccc1 (stereo not drawn),95.1%,99.8%,121%,111%,116%,86.3%,101%,98.5%,98.6%,,111%,94.6%,112%,103%,108%,117%,97.2%,94.2%,93%,96%
C/C(=C\c1ccc(OCC(=O)O)c(Cl)c1Cl)[N+](=O)[O-],93.2%,110%,134%,100%,110%,104%,83.4%,93.8%,117%,,108%,88%,135%,113%,95.2%,116%,103%,90.4%,102%,136%
Oc1ccc(Cl)cc1-c1cc(-c2ccc(F)cc2)n[nH]1,53.5%,92.7%,68.1%,62.5%,42.5%,64.6%,60.9%,62%,85.6%,,75.9%,63.2%,77.8%,27.3%,63.6%,49.2%,90.1%,96.6%,76.6%,73.4%
COc1cc([N+](=O)[O-])c2ncccc2c1O,-9.28% (active),5.16% (active),2.58% (active),5.92% (active),2.09% (active),79.4%,42.5%,-16.5% (active),108%,,8.92% (active),130%,-25.9% (active),98.6%,88.2%,3.61% (active),24.3%,48%,,93.3%
CCOC(=O)c1cc(C(=O)c2cc(OC)c(OC)c(OC)c2)n2c1ccc1ccccc12,50.2%,64.7%,43.1%,21.6%,14.9%,39.1%,2.76% (active),34.4%,,-6.61% (active),22.1%,12.3%,19.9%,49.8%,49.6%,22.4%,-13.4% (active),63.6%,10.7%,-9.46% (active)
C=C[C@@H]1C[C@H](O)Cc2cc(F)ccc2N1,97.4%,87%,112%,88%,98%,56.2%,92.9%,98%,100%,,102%,102%,91.7%,96.1%,94%,101%,108%,96.1%,97%,106%
COc1cc2c(c(OC)c1OC)-c1ccc(N)c(=O)cc1[C@@H](NC(C)=O)CC2,4.57% (active),40.1%,27.4%,46.1%,-2.43% (active),31%,-34.2% (active),21.3%,19.7%,,-28.8% (active),17.3%,58.4%,-9.55% (active),17.9%,17.7%,-14% (active),61.2%,-21.8% (active),-5.16% (active)
O=C(Nc1cccc(-n2cc(-c3ccncc3)c(-c3ccc(Cl)c(O)c3)n2)c1)c1ccccc1,90.8%,89.6%,89.2%,46.7%,48.7%,3.59% (active),42.3%,52.6%,76.1%,,56.9%,60.7%,53.1%,63.2%,68.3%,,74.7%,44.2%,54.9%,0.59% (active)

# — PubChem BioAssay (NCI)
